# The list is not random: actives were taken first. Their share in the collection is about 3.5%.
# FBW7 act – activators of human E3 ligase FBW7; AlphaScreen FBW7–phospho-cyclin E peptide binding, activator screen; normalized activity (activation), % at 26.1 µM; 650,000 tested, 0.13% active; AID 1259310; in the data active means normalized activity above about 1.9%;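 further: purified mutant Fbw7 with reduced substrate affinity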
# MITF primary – human MITF inhibition, primary screen | O75030 | 650,000 tested, 0.91% active | inhibition, % at 2.6 µM | AlphaScreen MITF homodimerization, bead proximity signal; in the data active means inhibition above about 50%;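 further: 0% = vehicle wells with protein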
# Target sequence (O75030 whole entry, looked up): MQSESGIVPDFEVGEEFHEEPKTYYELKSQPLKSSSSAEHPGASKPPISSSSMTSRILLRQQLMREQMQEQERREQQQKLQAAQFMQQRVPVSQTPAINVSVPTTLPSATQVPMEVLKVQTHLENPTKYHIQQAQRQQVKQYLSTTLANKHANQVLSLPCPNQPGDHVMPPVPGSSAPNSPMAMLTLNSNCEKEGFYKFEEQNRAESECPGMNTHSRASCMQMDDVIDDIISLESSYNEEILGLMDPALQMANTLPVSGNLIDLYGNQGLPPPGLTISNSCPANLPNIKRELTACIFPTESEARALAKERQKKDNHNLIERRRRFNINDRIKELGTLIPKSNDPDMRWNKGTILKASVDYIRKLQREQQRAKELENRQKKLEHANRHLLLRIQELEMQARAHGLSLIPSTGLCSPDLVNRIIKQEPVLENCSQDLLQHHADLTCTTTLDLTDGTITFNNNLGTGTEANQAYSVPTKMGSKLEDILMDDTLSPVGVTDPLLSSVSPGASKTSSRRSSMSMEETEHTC
# GPR151 activ – activators of human GPR151. Q8TDV0. PathHunter beta-arrestin GPR151 cells, luminescence. activation, % at 11.2 µM. 650,000 tested, 1% active. AID 1508602; in the data active means activation above about 4.9%;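 further: 0% = median of compound wells and 100% = cells with positive control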
# TEAD-YAP inh – TEAD-YAP interaction inhibition; 640,000 tested, 1.4% active; AID 1259422; inhibition, % at 9.12 µM; HEK-TIYL cells, TEAD-Gal4/YAP UAS-luciferase luminescence; in the data active means inhibition above about 32%;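 further: 0% = median of test compound wells and 100% = reference inhibitor wells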
# * marks the source's active call; other numbers are inactive results.
SMILES,FBW7 act,MITF primary,GPR151 activ,TEAD-YAP inh
Cc1ccc(CN(Cc2ccco2)C(=S)NCC(=O)NCc2ccc3c(c2)OCO3)cc1,0,6,1,7
Cc1cc(NC(=O)C2CCCCC2)ncc1NC(=O)C(C)C,0,-12,0,-16
COc1ccc(-c2nn(-c3ccccc3)cc2C(=O)NCC(=O)c2ccccc2)cc1,0,1,1,-3
CCCN(C1=NC2CS(=O)(=O)CC2S1)c1ccc(Cl)cc1 (centres undefined),0,1,0,6
O=c1cc2oc3cc(O)c(O)cc3c(-c3ccc([N+](=O)[O-])o3)c-2cc1O,0,106*,-1,6
CC(C)(C)c1cc(/C=C(\C#N)C(N)=S)cc(C(C)(C)C)c1O,0,-2,3,47*
COc1ccc2c(C)nc(/N=C(N)/N=C(\C)c3ccccc3C(=O)O)nc2c1,1,2,-1,15
Cc1ccc(C2C(C#N)=C(SCC(=O)Nc3cccc(C)c3C)NC3=C2C(=O)CCC3)o1 (centres undefined),0,-12,1,64*
C/C(=N\NC(=S)NCCc1ccccc1)c1ccccn1,-1,26,1,88*
Cc1nc2ccccn2c1-c1csc(Nc2ccc(Br)cc2Br)n1,0,2,0,55*
CS(=O)(=O)c1ccc(-c2ccc3c(c2)CC(CNC(=O)CCc2cccnc2)O3)cc1 (centres undefined),0,-13,1,12
N#CC1=C(N)Oc2cc(N)ccc2C1c1cccc(Br)c1 (centres undefined),0,12,1,55*
COc1ccc(C2C(C(=O)NCCCN3CC(C)CC(C)C3)c3ccccc3C(=O)N2C2CCCCC2)cc1 (centres undefined),0,-1,0,0
O=C(c1ccccc1)N1CCN(Cc2ccccc2)CC1,0,13,4,4
COc1ccc(-c2nc3cc(N)ccc3o2)cc1Br,0,-7,-1,-19
O=C(OCc1cc(-c2ccc(F)cc2F)on1)c1cc2ccccc2o1,0,5,2,1
CCC(=O)N1c2ccccc2C(=C2SC(C(=O)OC)=C(C(=O)OC)S2)C(=S)C1(C)C,0,24,-1,3
COCCNC(=O)c1oc2ccc3c(c2c1C)C(=O)CC1(CCCCC1)O3,0,-3,0,0
COc1cccc(/C=N/NC(=O)CSc2cc(C)nc3ccc(C)cc23)c1O,-1,9,0,44*
C/C(=N/NC(=O)c1n[nH]c2c1CCC2)c1cccc(O)c1,0,-1,1,40*
CC1=C(C(=O)OCc2ccc3c(c2)OCO3)C(c2ccc(Cl)cc2)NC(=O)N1 (centres undefined),0,11,0,77*
c1ccc(COc2ccc(OCCN3CCCC3)cc2)cc1,0,6,0,-21
COc1cc(Nc2nccn3c(-c4cccc(C(C)=O)c4)cnc23)cc(OC)c1OC,1,20,0,54*
C=CCN=C1NN=C(c2cc(C)n(CC=C)c2C)CS1,0,-2,-3,89*
COc1ccc(Cl)cc1C(=O)Nc1ccc(C)cn1,0,2,-1,-69
SMILES,FBW7 act,MITF primary,GPR151 activ,TEAD-YAP inh
COc1ccc(C=Nc2cc(NC(C)=O)c(Cl)cc2Cl)cc1,0,23,-1,3
CS(=O)(=O)C1=NN2C(=N)/C(=C\c3ccc(-c4ccc([N+](=O)[O-])cc4)o3)C(=O)N=C2S1,0,4,-1,9
Cc1c(C(=O)OC(C)C(C)CN(C)C)oc2ccccc12 (centres undefined),0,-10,0,-4
O=C(Cc1cccc2ccccc12)Nc1ccc(Oc2ncnc3sc4c(c23)CCCC4)cc1,0,12,1,2
O=c1oc2ccc(Br)cc2cc1-c1csc(Nc2ccc(Cl)cc2Cl)n1,0,14,-1,1
Fc1cnc(Nc2ccc(CN3CCCCC3)cc2)nc1-c1cc(N2CCOCC2)cc(C(F)(F)F)c1,0,15,2,42*
CN(C)CCn1c2ccccc2n2cc(-c3ccc(-c4ccccc4)cc3)nc12,1,0,-1,-7
N#Cc1cc(-c2ccnc(Nc3ccc(N4CCNCC4)cc3)n2)cc(N2CCOCC2)c1,-1,-3,0,32*
N#CC1=C(N)Oc2ccc3ccccc3c2C1c1cccc(F)c1 (centres undefined),0,1,-2,56*
NC(=O)c1ccccc1Nc1cc(NC(=O)Cc2ccc(F)c(F)c2)ncc1F,0,-4,1,15
CC(C)Oc1ccc(C(=O)NCc2ccccc2)cc1,2.5*,12,-1,-22
COc1ccc(/C=C2/SC(=Nc3ccccc3Cl)NC2=O)cc1,0,3,1,37*
COc1ccccc1-c1nnc(SC(C)C(=O)O)n1Cc1ccccc1 (centres undefined),0,6,0,4
O=C(NC(=S)Nc1cccc(F)c1)c1ccccc1,0,4,-2,-34
O=C(C1CCCN(Cc2cccc(F)c2)C1)N1CCCCCC1 (centres undefined),0,48,0,5
O=C1CCCN1CCCNc1nc(NCCCN2CCCC2=O)c2ncn(C3CCCCC3)c2n1,0,13,-1,0
Cc1ccc(-c2cccc3cnc(Nc4ccc(-n5cnc(C)n5)cc4)nc23)cn1,1,13,-2,61*
C=CCN1/C(=C/C=C/c2sc3ccccc3[n+]2CC=C)Sc2ccccc21,0,45,-1,89*
Cc1cc(NC(=O)COC(=O)/C(C#N)=C/c2ccc3c(c2)OCO3)ccc1Br,0,0,-1,6
c1ccc(CN2CCN(C3CCN(Cc4cccnc4)CC3)CC2)cc1,0,38,3,0
Cc1ccc(-c2ccc3cnc(Nc4ccc(-n5cnc(N6CCOCC6)n5)cc4)nc3c2)cn1,2.3*,-1,0,0
Cc1ccccc1-n1c(SCC(=O)Nc2nccs2)nnc1-c1ccccn1,0,2,0,37*
NNc1ccc2nnc(C(F)(F)C(F)(F)C(F)(F)F)n2n1,1.9*,5,0,9
NC(=O)c1ccccc1Nc1nccc(-c2ccccc2)n1,0,12,-2,40*
NC(=O)Nc1ccc(C(=O)OCC(=O)NC2CCCCC2)cc1,0,6,-1,34*
SMILES,FBW7 act,MITF primary,GPR151 activ,TEAD-YAP inh
Cc1cccc(-n2c(O)c(/C=N/NC(=O)c3ccccc3Cl)c3ccccc3c2=O)n1,0,3,-1,-3
O=COC1CCCCC1NS(=O)(=O)c1ccccc1 (centres undefined),0,-10,2,4
COc1cc(C(=O)Nc2ccccc2F)ccc1OCc1cccc(F)c1,0,4,-1,-17
CNC(=O)c1ccccc1Nc1cc(Nc2ccc(C(=O)N(C)C)cc2C)ncc1C(F)(F)F,0,-4,0,73*
O=C(Nc1ccc(Br)cc1)c1ccc(F)c(S(=O)(=O)NCc2cccs2)c1,0,7,0,60*
CCC(CC)C(=O)N1CCCC(c2nc(-c3ccc(F)cc3)no2)C1 (centres undefined),0,-3,1,-20
COc1ccc(Nc2nc(C)cc(NCC3CCCO3)n2)cc1 (centres undefined),0,4,2,0
COC(=O)COc1ccc(NC(=O)c2ccc(C(C)(C)C)cc2)cc1,0,-22,-1,43*
